In the library only some 2.4% were active in any assay of this set; here they are far more common.
CHO-K1 Ca PAM = M1 PAM counterscreen hit in parental CHO-K1 cells. ATP EC20, Fluo-8 calcium fluorescence; 0% at ATP EC20, 100% at ATP max. activation, % at 3 µM. 0.02% of 360,000 active;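 active = activation above the run cutoff, the mean activation of all test compounds plus 3 SD, cut at about 40% in these data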;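 note: peak over basal fluorescence ratio in a 140 s read after ATP addition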
M1 PAM = human CHRM1 positive allosteric modulation. CHO-K1 hM1, Fluo-8 calcium fluorescence, ACh EC20; 0% = ACh EC20, 100% = maximal ACh. activation, % at 3 µM. 0.088% of 360,000 active. AID 588819; in the data active = activation above about 19%, passing the limit was not always enough
Target sequence (P11229 whole entry, looked up): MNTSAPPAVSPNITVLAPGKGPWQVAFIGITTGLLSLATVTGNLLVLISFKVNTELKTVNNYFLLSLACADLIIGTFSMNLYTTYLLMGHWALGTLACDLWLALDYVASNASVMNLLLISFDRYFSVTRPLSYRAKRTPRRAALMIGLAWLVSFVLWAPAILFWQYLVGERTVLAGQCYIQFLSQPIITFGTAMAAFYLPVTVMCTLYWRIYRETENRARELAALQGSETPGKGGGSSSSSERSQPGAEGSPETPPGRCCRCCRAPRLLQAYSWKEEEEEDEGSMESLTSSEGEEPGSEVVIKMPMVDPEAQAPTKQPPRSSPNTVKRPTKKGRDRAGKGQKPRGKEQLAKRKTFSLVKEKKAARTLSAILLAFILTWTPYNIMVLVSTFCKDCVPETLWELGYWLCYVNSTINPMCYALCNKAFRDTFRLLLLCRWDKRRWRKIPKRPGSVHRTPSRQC
M1 antag = antagonists of human M1 muscarinic receptor. CHO-K1 hM1, Fluo-8 calcium fluorescence, ACh EC80 antagonist. inhibition, % at 3 µM. 1.3% of 360,000 active;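 active = percent inhibition above its own plate's cutoff, namely the mean of that plate's compound wells plus 3 SD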;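 note: peak over basal fluorescence ratio during 140 s after agonist addition; 0% = ACh EC80 plus DMSO and 100% = DMSO alone without agonist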
CHO-K1 Ca antag = counter-screen for M1 antagonists: effect in parental CHO-K1 cells; ATP-induced calcium, Fluo-8 fluorescence; inhibition, % at 3 µM; 0.6% of 360,000 active; AID 602250;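 active = inhibition above a per-plate cutoff, the plate's mean sample inhibition plus 3 SD, cut at about 24% in these data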;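 note: 0% = DMSO plus EC80 ATP and 100% = DMSO alone without ATP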
M1 ag = human M1 muscarinic receptor agonism | P11229 | CHO-K1 hM1, Fluo-8 calcium fluorescence, agonist mode; 0% DMSO, 100% acetylcholine EC100 | activation, % at 3 µM | 0.33% of 360,000 active;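 active = activation above the run's mean compound activation plus 3 SD, cut at about 16% in these data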;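 note: peak over basal fluorescence ratio within a 140 s kinetic read after compound addition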
M1 ag parental = nonselective activator or artifact in parental CHO-K1 cells | Fluo-8 calcium fluorescence; scaled to maximal ATP response, vehicle zero | activation, % at 3 µM | 0.48% of 360,000 active | AID 602248; in the data active = activation above about 15%;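 note: untransfected CHO-K1 host cells lacking M1 receptor as counterscreen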
Active calls of the source: *.

SMILES	CHO-K1 Ca PAM	M1 PAM	M1 antag	CHO-K1 Ca antag	M1 ag	M1 ag parental
C/C(=N\NC(=O)c1ccc(CSc2cccc3cccnc23)cc1)C1CCCCC1	-8	-2	-5	4	52*	0
COCCCN1C(=O)c2ccc(C(=O)OCC(=O)NCCc3ccccc3)cc2C1=O	16	7	-14	-1	-1	2
CC(=O)N(C)c1ccc(NC(=O)Nc2ccc(C)c(C)c2)cc1	-2	-18	27*	14	1	7
CC(=O)/C(C#N)=C1\NC(=O)C(Cc2cc(Cl)ccc2Cl)S1 (configuration not stated)	0	-4	0	-4	-1	8
Cc1cccc(NC(=S)NNC(=O)c2csc3c2CCCC3)c1	2	3	-10	-18	-1	2
CN(c1ccccc1)S(=O)(=O)c1cccc(NC(=O)CN2CCCc3ccccc32)c1	10	-3	15	8	-3	15*
Cc1cccc(CSC2=NCCN2S(=O)(=O)c2ccc(F)cc2)c1	-25	-16	39*	11	-2	-1
Cc1ccccc1OCc1nc2ccccc2c(=O)n1NC(=O)c1ccco1	18	4	-31	-7	18*	5
CCC(=O)N1CCc2cc(S(=O)(=O)CCC(=O)NCc3cccc(OC)c3)ccc21	2	3	51*	-18	-4	1
CC1(C(=O)OCC(=O)NC(=O)NCc2ccccc2)CC1(Cl)Cl (configuration not stated)	19	8	-4	-10	-6	15*
CC1=C(C(=O)Nc2ccccc2)C(c2ccco2)C(C#N)=C(SCC(=O)Nc2cccc(C)c2C)N1 (configuration not stated)	5	5	-2	-16	0	0
O=S(=O)(c1cc(C(F)(F)F)ccc1Cl)N1CCN(c2ncnc3ccccc23)CC1	-13	-14	39*	15	1	12
COc1cccc(N(C(=O)c2snc(C(N)=O)c2N)C(C(=O)NCC2CCCO2)c2ccc(F)cc2)c1 (configuration not stated)	29	10	-15	-25	-1	3
NC(=O)C1CCN(c2nc(-c3ccccc3)nc3ccccc23)CC1	14	7	-2	2	-3	2
Cc1cccc(C(=O)NN2C(=O)C3C(c4ccccc4)C=CC(c4ccccc4)C3C2=O)c1 (configuration not stated)	15	-22	89*	1	3	2
COc1cc(C(c2nnnn2C2CCCC2)N2CCc3ccccc3C2)ccc1O (configuration not stated)	20	14	-13	-1	-2	0
Cc1cc(=O)oc2cc(Oc3ccc(C(N)=O)cc3[N+](=O)[O-])ccc12	-10	5	-8	2	-6	0
Cn1c(=O)cc2c3c(c(N4CCCCC4)ccc31)C(=O)c1ccccc1-2	-9	5	4	9	0	0
CCOC(=O)c1c(-c2ccc(C)o2)csc1NC(=O)CSc1nncs1	2	-4	5	-20	-6	5
CC(=O)NCCC(=O)Nc1ncc(S(=O)(=O)c2ccc([N+](=O)[O-])cc2)s1	4	0	3	-1	1	1
Cc1cc(C)c(S(N)(=O)=O)c(C)c1N(C)S(=O)(=O)c1ccc(Cl)cc1	-20	-13	40*	16	0	1
CN(C)c1ccc(-c2nn3c(C4CCCCC4)nnc3s2)cc1	-7	4	0	30*	-6	0
COC(=O)Cn1c(=O)n(CCc2ccccc2)c(=O)c2c3c(sc21)CCCC3	19	-22	77*	-16	-9	0
Brc1cccc(/C=N/Nc2nn[nH]n2)c1	0	15	-11	-2	-7	0
O=C(Nc1ccc(Br)c(C(F)(F)F)c1)c1ccc(C(F)(F)F)cc1	-5	-23	63*	16	0	12
SMILES	CHO-K1 Ca PAM	M1 PAM	M1 antag	CHO-K1 Ca antag	M1 ag	M1 ag parental
CC1CCN(CCOc2ccc(C(=O)c3ccccc3)cc2)CC1	15	-29	64*	-7	-9	1
CNC(=O)Nc1cccc(-c2ccnc(C)n2)c1	-2	3	-15	-2	-2	20*
Oc1ccc(Cl)cc1CNCc1ccc(F)cc1	11	6	-5	-14	18*	10
COc1ccc(CCN(C)C(=O)c2cc(-c3ccccc3)nc3ccc(C)cc23)cc1OC	-22	-2	12	1	-2	3
COCCNc1nc(NCc2ccccc2OC)c2sccc2n1	12	-1	-5	-14	-3	7
c1ccc(OCCOCCN2CCN(C(c3ccccc3)c3ccccc3)CC2)cc1	13	-23	100*	-9	-8	1
COCCNC(=O)COC(=O)CSCc1nc2ccccc2s1	-5	6	-1	13	-2	0
CN1CCN(S(=O)(=O)c2ccc3c(c2)C(C)(C)C(=O)N3C)CC1	-5	-1	6	25*	-1	0
CCN(CC)CCCn1c(C)cc2c(c1=O)C(c1cc(OC)c(OC)cc1OC)C(C#N)=C(N)O2 (configuration not stated)	18	-11	25	-3	-5	1
O=C1/C(=C\c2cccc([N+](=O)[O-])c2O)SC(=S)N1Cc1ccccc1	-20	8	-7	-9	0	1
O=C1C=C(N2CCCCCC2)C(=O)N1c1ccc(Cl)cc1	-1	-32	81*	-12	-8	1
Cc1cccc(C(=O)NC(=S)NNC(=O)c2cccs2)c1	-10	-10	-1	4	19*	15*
CCC(CC)C(=O)Nc1cccc(C(=O)Nc2ccc(OC)cc2[N+](=O)[O-])c1	12	-4	19	-5	23*	2
CC/C(C)=N\NC(=O)CNC(=O)c1ccc(Cl)cc1Cl	23	-7	6	-16	-4	0
Cc1ccccc1NC(=O)Cn1nc(-c2ccccc2)nc1-c1ccccc1	-7	10	-3	24*	1	0
CC(=O)Nc1sc2c(c1C#N)CCCC2	15	12	-21	-7	0	1
CC(=O)C1=C(O)C(=O)N(c2ccc(C)cc2)C1c1ccc([N+](=O)[O-])cc1 (configuration not stated)	15	12	1	14	-6	16*
Cc1cc2ncn(CCC(=O)NC3CCCC3)c2cc1C	5	-5	16	9	-5	19*

Screening data: PubChem, The Scripps Research Institute Molecular Screening Center
